According to PubChem BioAssay (NCATS):
Results filed as inconclusive are left out. Activity calls are given as the source filed them. Calls follow the shape of the dose curve; as a rule, active = well fitted cell-killing curve with a large enough effect; inconclusive = small, poorly fitted or top-dose-only effect; inactive = flat fitted curve, though single readings scatter. Numbered stars: 1 amine (or outer) side, 2 acyl side, 3 side chain; on linkers, the order of the positions; unused ones are H or OH. Bridge positions count the residues as written; N and C are the ends. Square brackets hold non-standard residues; d marks the D form. Peptide text beside a SMILES is read from it. I, II: the chains in the order shown. Actinocin(9to1) = Cc1c2oc3c(C)ccc(C(=O)[*:1])c3nc-2c(C(=O)[*:2])c(N)c1=O; NMeV = CN[C@H](C(=O)O)C(C)C; Sar = CNCC(=O)O

Assay: qHTS assay to identify small molecule inhibitors of chordoma cells - UCH-2 (AID 1259356)
Settings: UCH-2 chordoma viability, CellTiter-Glo ATP luminescence, 48 h; series mostly up to 46.1 µM; activity change, negative = inhibition: at the top concentration
% is scaled to controls: 0 for no effect and ±100 for the full control effect; potency is read from the fitted curve at half-maximal effect.

SMILES	activity change, negative = inhibition	Potency
OC(CCN1CCCCC1)(c1ccccc1)c1ccccc1	12.7% (inactive)	–
CCCC(=O)Nc1ccc(OCC(O)CNC(C)C)c(C(C)=O)c1 (stereo unspecified)	7.07% [at 20.6 µM] (inactive)	–
C[C@@H]1C[C@H]2[C@@H]3CCC4=CC(=O)C=C[C@]4(C)[C@@]3(F)[C@@H](O)C[C@]2(C)[C@H]1C(=O)CO	2.87% (inactive)	–
Cc1c(C)n(CCN(C)C)c2ccc(C(=O)OCCN(C)C)cc12	-23.8% (inactive)	–
CCCCC(CC)CN=C(N)NC(N)=NCCCCCCN=C(N)NC(N)=NCC(CC)CCCC (stereo unspecified)	–	25.9 µM (active)
Cc1cccc(C)c1NC(=O)CN1CCN(CCCC(c2ccc(F)cc2)c2ccc(F)cc2)CC1	-5.07% [at 20.6 µM] (inactive)	–
Oc1c(I)cc(I)c2cccnc12	-29.3% (inactive)	–
Oc1c(I)cc(Cl)c2cccnc12	0.196% (inactive)	–
Cc1c2oc3c(C)ccc(C(=O)N[C@@H]4C(=O)N[C@H](C(C)C)C(=O)N5CCC[C@H]5C(=O)N(C)CC(=O)N(C)[C@@H](C(C)C)C(=O)O[C@@H]4C)c3nc-2c(C(=O)N[C@@H]2C(=O)N[C@H](C(C)C)C(=O)N3CCC[C@H]3C(=O)N(C)CC(=O)N(C)[C@@H](C(C)C)C(=O)O[C@@H]2C)c(N)c1=O (I: T[dV]P[Sar][NMeV] / II: T[dV]P[Sar][NMeV]; ester I:1-I:C, II:1-II:C; linker I:N-II:N via Actinocin(9to1))	-21.7% (inactive)	–
C[C@@H](CN(C)C)CN1c2ccccc2Sc2ccccc21	4.55% [at 20.6 µM] (inactive)	–
CC(C)=CCC1C(=O)N(c2ccccc2)N(c2ccccc2)C1=O	3.55% (inactive)	–
CCCCCCCCCCCCCCCCOP(=O)([O-])OCC[N+](C)(C)C	-2.89% (inactive)	–
N[C@@H](CCC(=O)N[C@@H](CS)C(=O)NCC(=O)O)C(=O)O	-1.41% (inactive)	–
COc1cc2c(cc1OC)[C@@H]1CC(=O)[C@@H](CC(C)C)CN1CC2	7.51% (inactive)	–
CCN(CCCCOC(=O)c1ccc(OC)c(OC)c1)C(C)Cc1ccc(OC)cc1 (stereo unspecified)	0.0513% [at 20.6 µM] (inactive)	–
COc1ccc(OC)c(C(O)CNC(=O)CN)c1 (stereo unspecified)	8.63% [at 20.6 µM] (inactive)	–
CCOC(=O)/C=C(C)/C=C/C=C(C)/C=C/c1c(C)cc(OC)c(C)c1C	8.7% (inactive)	–
CC(C)(CO)[C@@H](O)C(=O)NCCCO	13% (inactive)	–

SMILES	activity change, negative = inhibition	Potency
Nc1ccc(C(=O)O)cc1	8.35% (inactive)	–
CC(=O)OCC(=O)[C@@]1(OC(C)=O)[C@@H](C)C[C@H]2[C@@H]3C[C@H](F)C4=CC(=O)C=C[C@]4(C)[C@@]3(F)[C@@H](O)C[C@@]21C	5.91% (inactive)	–
C/C=C(/C(=C/C)c1ccc(O)cc1)c1ccc(O)cc1	8.07% [at 20.6 µM] (inactive)	–
NC(=NCCCCCCN=C(N)/N=C(\N)Nc1ccc(Cl)cc1)/N=C(\N)Nc1ccc(Cl)cc1	-3.4% (inactive)	–
CCOc1ccc(Cc2nccc3cc(OCC)c(OCC)cc23)cc1OCC	10.3% [at 20.6 µM] (inactive)	–
Oc1ccc(Cl)cc1Sc1cc(Cl)ccc1O	1.61% (inactive)	–
CN(C)/N=N/c1nc[nH]c1C(N)=O	3.17% (inactive)	–
COc1c(C)c2c(c(O)c1C/C=C(\C)CCC(=O)O)C(=O)OC2	4.06% [at 20.6 µM] (inactive)	–
COC1=CC(=O)C[C@@H](C)[C@]12Oc1c(Cl)c(OC)cc(OC)c1C2=O	-4.47% (inactive)	–
Clc1ccc2c(c1)CCc1cccnc1C2=C1CCNCC1	1.93% (inactive)	–
CC(=O)OCC(=O)[C@@]1(O)CC[C@H]2[C@@H]3CCC4=CC(=O)C=C[C@]4(C)[C@H]3[C@@H](O)C[C@@]21C	4.43% (inactive)	–
CC/C(=C(/CC)c1ccc(O)cc1)c1ccc(O)cc1	-1.36% (inactive)	–
O=c1c(-c2ccccc2)c1-c1ccccc1	2.15% (inactive)	–
CC(C)C[C@H]1C(=O)N2CCC[C@H]2[C@]2(O)O[C@](NC(=O)[C@@H]3C=C4c5cccc6[nH]c(Br)c(c56)C[C@H]4N(C)C3)(C(C)C)C(=O)N12	16.5% (inactive)	–
O=c1[nH]c(=O)n([C@H]2C[C@H](O)[C@@H](CO)O2)cc1C(F)(F)F	13.2% (inactive)	–
CCOC(=O)n1ccn(C)c1=S	6.96% [at 20.6 µM] (inactive)	–
NCCC(O)(P(=O)(O)O)P(=O)(O)O	-0.0578% (inactive)	–
CN(C)CC/C=C1\c2ccccc2Sc2ccc(Cl)cc21	-3.18% (inactive)	–
